# Source: PubChem BioAssay (NCI)
# The panel holds about 83,000 compounds, 20% with a hit somewhere; the sample as a whole holds those more often.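 Cells were grown in 96-well plates and exposed to the test compound at a single concentration for 48 hours; results are reported as percent growth, with values below 10 considered active.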 Activity calls are given as the source filed them.
# Tested on: HL-60(TB) leukemia
# Test: NCI-60 one-dose screen, 48 h (100 = growth as untreated, 0 = no growth, -100 = all killed)
# Conditions: 10 µM unless noted
row,SMILES,growth
1,O=C(N/N=C/c1c(Cl)cccc1Cl)c1cccc(Nc2ccnc(C(F)(F)F)c2)c1,98.3% (inactive)
2,Cc1cc2nc(CC(=O)c3cccc([N+](=O)[O-])c3)c(=O)[nH]c2cc1C,93.5% (inactive)
3,CCCCn1c(=O)c(-c2cc(-c3ccc(Cl)cc3)nc(-c3ccc(Cl)cc3)c2)cc2cc(C)ccc21,100% (inactive)
4,COc1cc(Cl)cc(-c2nn(-c3cccc(NC(=O)c4ccc(Cl)c(Cl)c4)c3)cc2-c2ccncc2)c1,94.1% (inactive)
